Rows were chosen to be rich in hits. Some 2.6% of all compounds tested hit in one or more screens of this group.
Cruzain inh Det = inhibitors of Trypanosoma cruzi cruzain with detergent; purified cruzain, Z-FR-AMC fluorescence, 0.01% Triton; Potency, µM, without a hit: max response, negative = inhibition, actives largely listed as inhibitors; 200,000 compounds, 0.43% hits; AID 1478;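 also: plate controls were neutral wells for no effect and buffer without enzyme for full effect; nearly all actives have a fitted effect of over 40% in size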
Target sequence (P25779 123-467 limits assumed): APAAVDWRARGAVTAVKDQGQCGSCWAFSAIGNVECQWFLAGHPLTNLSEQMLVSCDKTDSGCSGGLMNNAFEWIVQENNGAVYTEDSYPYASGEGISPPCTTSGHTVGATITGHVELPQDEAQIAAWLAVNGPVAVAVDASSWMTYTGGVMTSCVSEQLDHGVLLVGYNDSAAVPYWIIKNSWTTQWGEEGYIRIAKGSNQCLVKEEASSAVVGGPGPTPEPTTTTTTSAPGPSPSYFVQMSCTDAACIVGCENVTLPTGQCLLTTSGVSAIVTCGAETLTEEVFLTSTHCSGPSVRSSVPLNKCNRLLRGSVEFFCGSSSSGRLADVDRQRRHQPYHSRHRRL
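In this qHTS format, compounds are incubated with 1.5 nM cruzain for 15 min at room temperature before 2 uM Z-FR-AMC is added. Release of AMC is followed at 360/450 nm, and progress is taken as the 60 s fluorescence difference.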
Cruzain inh noDet = cruzain (T. cruzi) inhibition without detergent. P25779. purified cruzain, Z-FR-AMC fluorescence, no detergent. Potency, µM, without a hit: max response, negative = inhibition, actives largely listed as inhibitors. 200,000 compounds, 2.3% hits. AID 1476;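 also: plate controls were enzyme without inhibitor for no effect and buffer without enzyme for full effect; nearly all actives have a fitted effect of over 40% in size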
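Detergent-free condition (0.00005% Triton X-100) in acetate buffer pH 5.5 with DTT. 1.5 nM enzyme and compound were pre-mixed 15 min, then 2 uM Z-FR-AMC substrate added; reaction progress from fluorescence change between first and third reads (60 s).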
The depositor's hits bear a star. Calls follow the shape of the dose curve; as a rule, active = well fitted curve in the direction sought with a large enough effect; inconclusive = small, poorly fitted or top-dose-only effect, or another doubt; inactive = no such curve, though single readings can be large; an effect the other way counts as inactive or inconclusive. Potency is read from the fitted curve at half-maximal effect.

Results for COc1ccc(-c2cc(C(=O)Nc3ccc(C)cc3)no2)cc1 ?
Cruzain inh Det: 1%; Cruzain inh noDet: 20µM*

What do the screens show for `CC(C)CC(=O)Nc1ccc2nc(SCC(=O)N3CCc4ccccc43)sc2c1`?
Cruzain inh Det: -4%; Cruzain inh noDet: -1%

How did CCn1c(=O)c(C(=O)NNS(=O)(=O)c2ccc(Cl)cc2)c(O)c2ccccc21 do in these assays?
Cruzain inh Det: -9%; Cruzain inh noDet: 25µM*

What do the screens show for `Cc1c(O)c(CN2CCCCC2)cc2c3c(c(=O)oc12)CCC3`?
Cruzain inh Det: -29%; Cruzain inh noDet: inconclusive

What do the screens show for `COc1ccc(NS(=O)(=O)c2ccc(N/N=C/c3ccc(N4CCOCC4)cc3)c([N+](=O)[O-])c2)cc1`?
Cruzain inh Det: -5%; Cruzain inh noDet: 25µM*

How did COc1cccc([C@@H]2Oc3ccc(OC)cc3C[C@H]2O)c1 do in these assays?
Cruzain inh Det: -1%; Cruzain inh noDet: -4%

Results for COC(=O)c1sccc1NC(=O)/C=C\c1ccc(Cl)cc1Cl ?
Cruzain inh Det: 3%; Cruzain inh noDet: 3.2µM*

Results for CCOC(=O)C(Cc1ccccc1)C(=O)Nc1ccc(NC(=O)C(Cc2ccccc2)C(=O)OCC)cc1 (configuration not stated) ?
Cruzain inh Det: -2%; Cruzain inh noDet: 7.9µM*

What do the screens show for `Cc1noc(C)c1-c1ccc2ncnc(N(C)C)c2c1`?
Cruzain inh Det: -3%; Cruzain inh noDet: -6%

Results for CN(C)c1ccc(C(CNC(=O)c2ccccc2Br)c2c[nH]c3ccccc23)cc1 (configuration not stated) ?
Cruzain inh Det: -3%; Cruzain inh noDet: 25µM*

What do the screens show for `COc1ccc(CCn2c(O)c(C=NCc3ccc4c(c3)OCO4)c(=O)[nH]c2=O)cc1OC`?
Cruzain inh Det: -7%; Cruzain inh noDet: inconclusive

What do the screens show for `CC(C)c1ccc(S(=O)(=O)Nc2cc3c(cc2NCc2ccccc2)n(C)c(=O)n3C)cc1`?
Cruzain inh Det: -5%; Cruzain inh noDet: -14%

What do the screens show for `CC(C)(C)Cn1nc(-c2ccc(Cl)cc2)c2c(N)ncnc21`?
Cruzain inh Det: -6%; Cruzain inh noDet: 2%

Results for Cc1cc(NC(=O)CN(c2cccc(C)c2C)S(=O)(=O)c2ccccc2)ccc1Br ?
Cruzain inh Det: -3%; Cruzain inh noDet: 6.3µM*

Results for COc1ccccc1NC(=O)c1ccc(NC(=O)COC(=O)CC(NC(=O)c2ccccc2Cl)c2ccccc2)cc1 (configuration not stated) ?
Cruzain inh Det: -6%; Cruzain inh noDet: 20µM*

Results for O=C(C/C=N/OCc1ccc(Cl)cc1)c1cnc(-c2ccccc2)s1 ?
Cruzain inh Det: -4%; Cruzain inh noDet: -30%

Results for Cc1cccc(C)c1NCc1nnc(SCC(=O)Nc2nc(-c3ccccc3)cs2)n1-c1ccccc1 ?
Cruzain inh Det: -1%; Cruzain inh noDet: inconclusive

Results for Cc1cc(C)cc(N=Cc2[nH]c3ccc(Br)c(Cl)c3c2O)c1 ?
Cruzain inh Det: -1%; Cruzain inh noDet: 4µM*

How did Cc1ccc(Cl)cc1Nc1sc(C(=O)c2ccc(F)cc2)c(N)c1S(C)(=O)=O do in these assays?
Cruzain inh Det: -12%; Cruzain inh noDet: -27%

How did CCOC(=O)c1c(NC(C)=O)c2c3c(sc2n1Cc1nc(-c2ccc(Cl)cc2)oc1C)CCCC3 do in these assays?
Cruzain inh Det: -1%; Cruzain inh noDet: -13%

How did O=C(Nc1ccc(N2CCCC2)c(Cl)c1)c1cccc(-c2cc3ccccc3oc2=O)c1 do in these assays?
Cruzain inh Det: -2%; Cruzain inh noDet: 4µM*

What do the screens show for `Cc1c(CC=C(Cl)Cl)c(=O)[nH]c2c(C)cccc12`?
Cruzain inh Det: 0%; Cruzain inh noDet: 2.5µM*

What do the screens show for `COc1ccc(/C=c2/sc3nc(-c4ccccc4)c(-c4ccccc4)n3c2=O)cc1`?
Cruzain inh Det: -5%; Cruzain inh noDet: 6.3µM*

Results for COc1ccc(CNc2ncncc2-c2c(C)noc2C)c(OC)c1 ?
Cruzain inh Det: 2%; Cruzain inh noDet: 7%

How did C=C(C)Cn1c(=O)c2c(nc3n2CCN3c2ccc(CC)cc2)n(C)c1=O do in these assays?
Cruzain inh Det: 1%; Cruzain inh noDet: -8%

What do the screens show for `Cc1cc(C)cc(NC(=O)Cn2c(=O)n(-c3ccc(C)c(C)c3)c(=O)c3oc4ccccc4c32)c1`?
Cruzain inh Det: -1%; Cruzain inh noDet: -13%

Results for COC(=O)N/N=C/c1ccc(-c2cc(Cl)cc(Cl)c2)o1 ?
Cruzain inh Det: -8%; Cruzain inh noDet: -12%

How did CCOC(=O)CC(=O)CSc1nc(N)c(C#N)c(-c2ccc(Cl)cc2)c1C#N do in these assays?
Cruzain inh Det: -2%; Cruzain inh noDet: 32µM*

How did Oc1ccccc1/C=N/Nc1ccnc(SCc2ccccc2)n1 do in these assays?
Cruzain inh Det: -6%; Cruzain inh noDet: 20µM*

Results for O=C(NCCc1cccc(Cl)c1)c1ccc(Cl)c([N+](=O)[O-])c1 ?
Cruzain inh Det: -6%; Cruzain inh noDet: -18%

What do the screens show for `COc1ccc(NC(=O)CN2CCN(Cc3ccc(F)cc3)S2(=O)=O)cc1Cl`?
Cruzain inh Det: -6%; Cruzain inh noDet: -7%

What do the screens show for `Cc1ccc2sc(NC(=O)CN3C(=O)CCC3=O)nc2c1C`?
Cruzain inh Det: -3%; Cruzain inh noDet: 1%

How did CCn1cc2nc(SCC(=O)Nc3ccc(C)cc3C)n(Cc3ccc(C)cc3)c(=O)c2n1 do in these assays?
Cruzain inh Det: 0%; Cruzain inh noDet: inconclusive

How did CC(NC(=O)COC(=O)CCc1ccc(S(=O)(=O)N2CCOCC2)cc1)C1CC2CCC1C2 (configuration not stated) do in these assays?
Cruzain inh Det: -4%; Cruzain inh noDet: inconclusive

How did c1ccc(-c2ncc(CSc3nncn3-c3ccccc3)s2)cc1 do in these assays?
Cruzain inh Det: -2%; Cruzain inh noDet: 12%

How did Cc1cc(C)cc(OCC(=O)NCCc2nc3ccccc3[nH]2)c1 do in these assays?
Cruzain inh Det: 16µM*; Cruzain inh noDet: 17%

How did O=C1C=CC2=C3c4cc(O)c(O)cc4C[C@]3(O)COC2=C1 do in these assays?
Cruzain inh Det: -1%; Cruzain inh noDet: -6%

Results for Cc1cccc(CN2C(=O)c3ccccc3Sc3ccc(C(=O)NCCc4ccccc4)cc32)c1 ?
Cruzain inh Det: 1%; Cruzain inh noDet: inconclusive

Results for CSc1nc2ccccc2cc1/C=C(\C#N)c1ccccc1 ?
Cruzain inh Det: -10%; Cruzain inh noDet: -2%

Results for O=C(COc1cccc(F)c1)N[C@@H](Cc1ccccc1)c1nc2ccccc2[nH]1 ?
Cruzain inh Det: 13µM*; Cruzain inh noDet: -1%

Results for Cc1ccc2onc(CC(=O)Nc3cc(F)ccc3F)c2c1 ?
Cruzain inh Det: 0%; Cruzain inh noDet: 4%

What do the screens show for `CC(C)N(Cc1ccccc1)S(=O)(=O)c1ccc(-c2cc(C(F)(F)F)on2)s1`?
Cruzain inh Det: -6%; Cruzain inh noDet: -25%

How did CCC1CN(C(=O)N2CCC(C(=O)Nc3cc(C)ccc3C)CC2)c2ccccc2O1 (configuration not stated) do in these assays?
Cruzain inh Det: 1%; Cruzain inh noDet: 5%

How did CN1CCN(c2ncc3nc(-c4cc(F)cc(F)c4)c(=O)n(C)c3n2)CC1 do in these assays?
Cruzain inh Det: -7%; Cruzain inh noDet: 24%

How did COc1ccccc1-n1c(SCC(=O)Nc2ccc(F)cc2)nc2c(c1=O)SCC2 do in these assays?
Cruzain inh Det: -28%; Cruzain inh noDet: -18%

Bioassay records deposited in PubChem BioAssay by National Center for Advancing Translational Sciences (NCATS).
